# PostGolgi yeast – growth inhibition of a yeast mutant, post-Golgi transport screen. inhibition, % at 10 µM. hit rate 0.9% among 98,000. post-Golgi transport phenotypic cell assay;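 also: yeast cells grown in 1536-well plates; yeast grown about 18 h at 30C before absorbance read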
# CYP2C19 act – increases human CYP2C19 enzyme activity; P33261; AID 1025; 96,000 tested, under 10 active; recombinant CYP2C19, luciferin-H EGE luminescence; active compounds read high; 0 = fully inhibited enzyme, 1 = untreated enzyme; activation factor at 5 µM;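 active = activation factor of at least 2 at 5 µM in the primary screen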;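 also: 0 = wells with 2.5 mM tranylcypromine and 1 = vehicle-only wells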
# Target sequence (P33261 whole entry, looked up): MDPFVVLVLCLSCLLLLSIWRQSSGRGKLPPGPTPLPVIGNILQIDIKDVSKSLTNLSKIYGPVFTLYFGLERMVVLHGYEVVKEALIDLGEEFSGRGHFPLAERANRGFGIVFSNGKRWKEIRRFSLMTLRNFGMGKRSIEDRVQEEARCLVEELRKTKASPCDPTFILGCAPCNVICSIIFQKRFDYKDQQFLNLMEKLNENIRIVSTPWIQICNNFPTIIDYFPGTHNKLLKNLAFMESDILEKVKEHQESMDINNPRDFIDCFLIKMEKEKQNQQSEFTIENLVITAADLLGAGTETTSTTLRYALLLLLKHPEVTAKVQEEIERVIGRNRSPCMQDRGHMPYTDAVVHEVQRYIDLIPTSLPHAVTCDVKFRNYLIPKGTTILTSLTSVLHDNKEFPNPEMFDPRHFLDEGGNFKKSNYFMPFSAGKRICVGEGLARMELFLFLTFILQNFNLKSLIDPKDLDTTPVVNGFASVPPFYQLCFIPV
# CYP2C9 inhib – human CYP2C9 inhibition; AID 777; inhibition, % at 5 µM; hit rate 20% among 96,000; P11712; CYP2C9 Supersomes, luciferin-H conversion, luminescence;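 active = blocking of liver enzyme CYP2C9 beyond about 50% at 5 µM, limit read from the data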
# CYP2C19 inhib – inhibitors of human CYP2C19; CYP2C19 Supersomes, luciferin-H EGE luminescence, 30 min; hit rate 21% among 96,000; P33261; inhibition, % at 5 µM; AID 778;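 active = CYP2C19 inhibition above a set limit at 5 µM in the primary screen, cut at about 50% in these data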;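 also: plate controls were negative control wells for no effect and 2.5 mM tranylcypromine positive control for full effect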
# PostGolgi ctrl – growth of the yeast control strain, post-Golgi counter-screen; efflux-deficient yeast background strain, growth absorbance A615, 16 h; inhibition, % at 10 µM; hit rate 5% among 98,000; AID 738
# CYP2C9 act – CYP2C9 (human) activation | P11712 | recombinant CYP2C9, luciferin-H conversion, luminescence; active compounds read high; factor 1 = untreated enzyme, 0 = blocked | activation factor at 5 µM | hit rate 1.4% among 96,000 | AID 1024;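 active = activation factor of 2 or more for CYP2C9 at a 5 µM dose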;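 also: 0 = sulfaphenazole-blocked wells and 1 = vehicle-only wells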
# Starred values were filed as active, the others as inactive; . = no result shown. Sampled rows, rich in hits. Any-hit rate of the full collection: about 32%. Rule as the data show it, unless noted: active = inhibition above about 30%; inactive = the rest.
SMILES,PostGolgi yeast,CYP2C19 act,CYP2C9 inhib,CYP2C19 inhib,PostGolgi ctrl,CYP2C9 act
COc1ccc(-n2nnnc2-c2cn(C)nc2C(F)(F)F)cc1,18.4,0.5,16.2,49.7,5.0,0.8
Cc1cc(Nc2nnnn2-c2ccccc2)n(-c2ccc(Cl)cc2)n1,15.0,0.3,31.5,65.1*,25.0,0.7
CCc1nc(NCC2CCCO2)c2oc3ccccc3c2n1 (stereo not given),-4.7,0.5,46.4,48.4,-0.6,0.5
Cc1ccccc1NS(=O)(=O)c1cc(C(=O)NCCC2=CCCCC2)ccc1Cl,-1.0,0.8,49.0,24.4,17.4,0.5
COc1ccccc1-n1nnnc1SCC(=O)Nc1cc(C)on1,14.5,0.3,-14.0,65.4*,-0.5,1.1
COC(=O)c1c(NC(=O)CSc2nnnn2C)sc(C)c1C,-0.5,0.3,65.7*,65.1*,29.5,0.3
COc1ccc(CCNC(=O)CCC(=O)N2CCN(S(=O)(=O)c3ccc(Cl)cc3)CC2)cc1OC,-3.3,1,14.4,0.5,-3.9,0.9
CCOP(=O)(OCC)c1nc(/C=C/c2ccccc2)oc1NCc1ccc(OC)cc1,0.2,0,78.4*,97.8*,5.6,0.2
CC(=O)c1cccc(NC(=O)c2cccc(S(=O)(=O)N(C)C)c2)c1,-9.5,1,-2.5,0.0,-0.9,1
O=C(O)Cn1c(P(=O)(O)c2ccccc2)nc2ccccc21,-4.8,1.1,-11.9,-10.1,12.4,1.1
Cc1ccc(S(=O)(=O)Nc2ccc(S(=O)(=O)NC(C)(C)C)cc2)cc1,-1.4,0.5,86.6*,48.1,1.5,0.1
O=C(CSc1nnc(CN2CCOCC2)n1-c1ccccc1)N1CCc2ccccc21,-8.7,0.7,63.3*,26.7,5.4,0.4
COc1cc2c(cc1OC)CN(CC(=O)Nc1ccc3c(c1)OCO3)CC2,-5.6,0.8,40.2,15.8,23.4,0.6
CCCCC(CC)CNC(=O)C1C2C=CC(C2)C1C(=O)O (stereo not given),-3.4,1,5.0,4.8,12.8,0.9
Cc1ccc(CSc2nc3c(c(N(C)C)n2)CCCC3)cc1,-15.1,0.1,56.4*,93.0*,41.2*,0.4
COC(=O)C1C(O)=C(C=NCC(C)N=CC2=C(O)C(C(=O)OC)C(C)(C)CC2=O)C(=O)CC1(C)C (stereo not given),10.9,1,-6.4,-0.2,4.0,1.1
CC(=O)C1=C(C)Nc2ncnn2C1c1ccc(Cl)cc1Cl (stereo not given),-4.5,0.3,30.0,67.9*,2.5,0.7
CCCCNS(=O)(=O)C1CCS(=O)(=O)C1 (stereo not given),14.0,1.1,7.3,-5.7,2.5,0.9
Cc1cc(C(=O)NCc2ccco2)no1,30.3*,0.8,2.1,17.6,11.2,1
CC(C)(C)OC(=O)N1CCC(C(=O)N[C@@H](Cc2ccccc2)C(=O)O)CC1,-0.2,1.2,8.9,-16.9,1.4,0.9
CCNc1nc(NC(C)(C)C)nc(N(C#N)CC)n1,-0.7,0.8,37.6,20.8,16.6,0.6
CC(C)(C)c1cc(C(=O)N2CCc3ccccc32)ccn1,2.4,0.3,53.0*,72.3*,-0.8,0.5
COc1ccc2cc(C(=O)NCc3ccco3)c(=Nc3ccc(C(=O)O)cc3)oc2c1,5.3,0.9,29.9,6.5,-1.2,0.7
CCCOC(=O)C(C)n1cnc2sc(C)c(C)c2c1=O (stereo not given),27.3,0.3,55.7*,69.7*,2.0,0.4
Cc1cc(S(=O)(=O)NCCCN2CCOCC2)ccc1F,1.7,0.7,-7.4,28.9,4.5,1.1
SMILES,PostGolgi yeast,CYP2C19 act,CYP2C9 inhib,CYP2C19 inhib,PostGolgi ctrl,CYP2C9 act
CCCc1cc(C(=O)NCc2cccnc2)no1,-10.4,0.4,14.6,59.3*,9.6,0.9
COc1ccc(N2CC(C(=O)NCc3ccccc3)CC2=O)cc1 (stereo not given),3.1,1,-8.5,3.7,-0.6,1.1
COc1ccc2cc(CCNC(=O)C3CCCC3)c(=O)[nH]c2c1,-0.8,1.1,-8.2,-6.2,-2.0,1.1
CCc1nc(Sc2nc(C)cc(C)n2)c2oc3ccccc3c2n1,0.3,0.2,63.4*,80.5*,7.5,0.4
CCOC(=O)N1CCC(N2C(=O)c3ccccc3C2Nc2ccc(Cl)cn2)CC1 (stereo not given),-6.6,0.4,57.6*,58.5*,21.4,0.4
COc1ccc(OC(=O)c2cnn(-c3ccccc3)c2C)cc1,10.2,0.8,39.0,19.5,3.5,0.6
O=C(O)c1ccc(S(=O)(=O)Cc2ccccc2)cc1,4.0,1,1.2,-3.5,10.8,1
